Results on 103 compounds are retold here after PubChem BioAssay AID623911 (Vanderbilt High Throughput Screening Facility, 2012).

Among all 2,100 compounds or so, about 770 (37%) were called active. This is one part of the list. Unmarked numbers belong to inactive results.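 The calls were made as follows: active = by-eye trace score of 1 for enhancers or -1 for inhibitors, so actives lie on both sides (some results past the limit were not filed as active); inactive = score 0, or 3 fluorescent, or 4 baseline rise.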

The target in this assay is G protein-activated inward rectifier potassium channel 2 (Homo sapiens) + G protein-activated inward rectifier potassium channel 1 (Homo sapiens) (UniProt P48051+P48549). The assay is described as follows: GIRK1/2 thallium flux modulators, retest, confirmation, cell-based, HEK293 rmGlu8/hGIRK1/2, FluoZin-2 (AID 623911). The following applies: HEK293 rmGlu8/hGIRK1/2, thallium flux FluoZin-2; actives lie on both sides; glutamate co-added at its EC20 level.
G protein-activated inward rectifier potassium channel 2 (Homo sapiens) + G protein-activated inward rectifier potassium channel 1 (Homo sapiens), sequence (P48051 whole entry, looked up): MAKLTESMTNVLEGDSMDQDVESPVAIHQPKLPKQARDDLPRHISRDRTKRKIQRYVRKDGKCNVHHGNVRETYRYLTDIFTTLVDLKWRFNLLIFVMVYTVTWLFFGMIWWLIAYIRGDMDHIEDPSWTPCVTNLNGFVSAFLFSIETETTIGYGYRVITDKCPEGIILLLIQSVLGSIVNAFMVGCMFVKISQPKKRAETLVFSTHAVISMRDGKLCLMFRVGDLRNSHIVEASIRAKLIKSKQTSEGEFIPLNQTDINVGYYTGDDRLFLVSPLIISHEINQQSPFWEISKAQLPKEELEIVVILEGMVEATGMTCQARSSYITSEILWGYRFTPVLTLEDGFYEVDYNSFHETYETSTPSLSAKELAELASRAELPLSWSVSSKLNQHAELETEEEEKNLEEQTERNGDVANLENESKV
G protein-activated inward rectifier potassium channel 2 (Homo sapiens) + G protein-activated inward rectifier potassium channel 1 (Homo sapiens), sequence (P48549 whole entry, looked up): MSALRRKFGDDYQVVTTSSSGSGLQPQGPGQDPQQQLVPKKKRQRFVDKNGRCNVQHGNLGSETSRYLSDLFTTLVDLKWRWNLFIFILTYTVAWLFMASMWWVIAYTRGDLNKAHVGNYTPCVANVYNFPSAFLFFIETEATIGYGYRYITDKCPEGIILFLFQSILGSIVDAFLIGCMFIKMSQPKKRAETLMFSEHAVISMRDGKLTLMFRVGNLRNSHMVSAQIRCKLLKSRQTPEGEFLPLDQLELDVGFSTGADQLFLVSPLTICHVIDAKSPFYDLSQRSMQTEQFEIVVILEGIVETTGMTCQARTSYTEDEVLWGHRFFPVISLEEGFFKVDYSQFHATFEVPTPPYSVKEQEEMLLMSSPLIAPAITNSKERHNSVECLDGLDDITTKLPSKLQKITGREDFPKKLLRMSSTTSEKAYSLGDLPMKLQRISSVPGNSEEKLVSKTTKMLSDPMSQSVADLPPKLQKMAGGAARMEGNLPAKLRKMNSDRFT
Consider `Cc1ccc(/C(O)=C2\C(=O)C(=O)N(c3cc(C)on3)C2c2cccc(Br)c2)cc1` (stereo not drawn), for which the manual score is 0.
Next, `O=C(COC(=O)c1cccc(N2C(=O)c3ccccc3C2=O)c1)Nc1ccccc1`: 0; `COc1ccc(CN2CCNC(=O)C2CC(=O)O)cc1OC` (stereo not drawn): 0.
Next, `S=C(NCc1cccs1)Nc1cccc(Cl)c1`: 1 (active).
Regarding `O=C(COC(=O)C1CC2C=CC1C2)Nc1ccc2c(c1)OC(F)(F)O2` (stereo not drawn), the manual score is 0.
Turning to `Cc1csc(NC(=S)Nc2cccc(Cl)c2)n1`, the manual score was 1 (active).
Next, `Cc1ccc(OCC(=O)Nc2ccc(C)c(S(=O)(=O)N3CCCCC3)c2)c([N+](=O)[O-])n1`: 1 (active); `O=c1c2c(nc3c(-c4ccccc4)c[nH]n13)CCCC2`: 0.
With `O=C(Nc1nnc(-c2ccccc2Cl)o1)c1ccc(S(=O)(=O)N2CCCCCC2)cc1` the figure was 1 (active).
With `O=C1C2C3C=CC(C3)C2C(=O)N1/N=C/c1cn(Cc2ccccc2)c2ccccc12` (stereo not drawn) the figure was 0; with `O=C(C1CCCN1S(=O)(=O)c1cccc2cccnc12)N1CCn2c1nc1ccccc12` (stereo not drawn), 0.
Turning to `CCC(C)NC(=O)c1ccccc1NC(=O)Nc1ccccc1` (stereo not drawn), the manual score was 0.
With `CCOC(=O)C1=C(C)NC2=C(C(=O)C(C(=O)OCC)C(c3ccccc3OC)C2)C1c1ccccn1` (stereo not drawn) the figure was 0; with `Cc1ccc(NC(=S)Nc2ccc(Cl)c(Cl)c2)c(OC(F)F)c1`, 1 (active).
`O=C(CC(=O)c1ccccc1O)c1ccc(F)cc1`: the manual score was 1 (active).
Next, `CCCCNC(=S)N=Nc1c(O)n(Cc2ccccc2)c2ccccc12`: 0.
For `CCC(C)c1ccc(NC(=S)Nc2ccc(OC)c(OC)c2)cc1` (stereo not drawn), the manual score is 1 (active).
With `Oc1c(N=Nc2ccccn2)ccc2ccccc12` the figure was 1 (active).
For `CCc1cc(-c2n[nH]c(=S)n2C(C)c2ccccc2)cs1` (stereo not drawn), the manual score is -0.5.
With `CC(C)c1cc(C(F)(F)F)n2nc(C(=O)Nc3ccc4c(c3)OCO4)cc2n1` the figure was 0; with `COc1cc(C)ccc1OCCOc1cc(C)ccc1Cl`, 0.
Take `COc1ccccc1N=Cc1nc(-c2ccccc2)oc1OC(C)=O`: the manual score was 0.
In the case of `O=C(CSc1cccc2cccc(Cl)c12)NCc1cccs1`, the manual score is 0.
Next, `Cc1nn2c(NCCCN(C)C)c3c(nc2c1-c1ccccc1)CCC3`: -1 (active).
With `CCOc1ccc(-c2nc(-c3ccncc3)no2)cc1OCC`, the manual score is 0.5.
Next, `Cn1c(C(=O)OC(C(=O)NC2CCCCC2)c2ccncc2)cc2sccc21` (stereo not drawn): 0.
With `O=C(Nc1ccc(SC(F)F)cc1)C12CCC(CC1)C2`, the manual score is 1 (active).
With `Cc1ccc2nsnc2c1NC(=S)NC(=O)c1ccco1` the figure was 1 (active); with `Cc1nc(NCCc2ccc(S(N)(=O)=O)cc2)c2c(C)c(C)sc2n1`, 1 (active).
With `CN1CCN(Cc2cccc(Oc3ccc(Cl)cc3)c2)CC1` the figure was 0.
`O=C(C1CCCN1S(=O)(=O)c1cccc2cccnc12)N1CCc2ccccc21` (stereo not drawn): the manual score is 0.
With `CC1=NN(c2ccccc2)C(=O)/C1=C\c1c(C)[nH]n(-c2ccccc2)c1=O` the figure was 0; with `O=C(NC(=S)Nc1cccc(Cl)c1N1CCCCC1)c1ccco1`, 0.
Consider `Cn1c(CNc2nc3ccccc3n2CCN2CCCCC2)nc2ccccc21`, for which the manual score was -1 (active).
Next, `COc1ccc(-n2cc(-c3ccccc3)[nH]c2=S)cc1`: 0; `O=C(N/N=C1\CCCc2ccccc21)c1ccc([N+](=O)[O-])cc1`: 0; `CC12CCC(C(=O)N3CCCc4ccccc43)(CC1=O)C2(C)C` (stereo not drawn): 0.
`CCCOC(=O)c1ccc(-c2c(C)noc2-c2ccc(OC)cc2O)o1`: the manual score was 0.
`Cc1cccc(OCC(=O)Nc2ccccc2N2CCN(C(=O)C(C)C)CC2)c1C`: the manual score was -1 (active).
With `Nc1nc2n(n1)C(c1cccs1)CC(c1ccc(F)cc1)N2` (stereo not drawn) the figure was 0; with `Cc1cccc(-n2c(O)c(/C=N/NC(=O)c3ccccc3Cl)c3ccccc3c2=O)n1`, 0; with `Cn1c(SCC(=O)c2cc3ccccc3o2)nnc1-c1ccccc1`, 0.
In the case of `Cc1cccc(/C=C/C(=O)c2cc(Br)ccc(=O)c2O)c1`, the manual score was 1 (active).
Next, `COc1cc(/C=C2\SC(=S)NC2=O)ccc1OS(=O)(=O)c1ccccc1`: 1 (active); `COc1cc(NC(=O)CCn2c(=O)[nH]c3ccsc3c2=O)cc(OC)c1`: 0.
With `Cc1ccc(C)c(Nc2c([N+](=O)[O-])cc(C(=O)N3CC(=O)Nc4ccccc43)cc2[N+](=O)[O-])c1` the figure was 0.
With `Clc1cccc(-c2ccc(/C=N/n3cnnc3)o2)c1Cl` the figure was 0; with `CC1(C)CC2CC(C)(CN2c2ncnc3ccccc23)C1` (stereo not drawn), -1 (active); with `CN(C)c1ccc(/C=N\NC(=S)SCN2C(=O)C3CCC(C)(C2=O)C3(C)C)cc1` (stereo not drawn), 0.
In the case of `COc1ccc(OCc2nc(N)nc(Nc3ccccc3)n2)cc1`, the manual score was 0.
With `Cc1ccccc1C(=O)NC(=S)NCCc1ccccc1` the figure was 0; with `CC1(C)Cc2c(ccc3ccccc23)-c2nnc(-c3cccnc3)n21`, 0; with `CCn1c(SCC(=O)NC(=O)NCc2ccco2)nc2sc(C)c(C)c2c1=O`, 1 (active).
For `CCOC(=O)c1c2n(c3c(NCc4ccccc4)ncnc13)CCCC2`, the manual score is -1 (active).
Next, `COc1ccc(C(=O)NC(=S)NC(C)C)cc1Br`: 0.5; `CC(C)OC(=O)/C(=C/c1cccnc1)NC(=O)c1ccccc1`: 0.
With `CCCCN(C)C1=Nc2cccc3cccc1c23`, the manual score is -1 (active).
With `Clc1ccc(OCCn2ccnc2)c(Cl)c1` the figure was 0; with `CCc1nnc(NC(=O)CSc2nnc(-c3c[nH]c4ccccc34)n2CC)s1`, 0; with `O=C(NC(=S)Nc1ccccn1)c1ccco1`, 1 (active).
Next, `CCOC(=O)C1=C(C)NC2=C(C(=O)CC(c3ccc(OC)c(OC)c3)C2)C1c1ccc(C)o1` (stereo not drawn): 0; `Cc1cccc(C)c1NC(=S)NC(=O)CCc1ccccc1`: 0; `CC(=O)c1c(C(C)=O)c(C)n(-c2nc(-c3cccs3)c(C)s2)c1C`: -1 (active).
Next, `Cc1ccc(NC2=NC(=S)N(CC#N)C23CCCCC3)cc1`: 0.
Turning to `Cc1ccc(-c2[nH]n3c(=O)c4c(nc3c2C)CCCC4)cc1`, the manual score was 0.
In the case of `COC(=O)NC(=S)Nc1ccc(Oc2ccc(Cl)cc2Cl)c(Cl)c1`, the manual score is 0.
With `C/C(N)=C(/C#N)C(=O)CSc1nc2cc(Cl)ccc2c(=O)n1-c1ccc(C)cc1` the figure was 0; with `O=C1CC(C(F)(F)C(F)(F)C(F)(F)F)=Nc2ccccc2N1`, 0.
With `S=C(NN=C(C1CC1)C1CC1)Nc1ccccc1` the figure was 0.
On to `CCOC(=O)N1CCN(C(=O)CSc2ncnc3ccccc23)CC1`, for which the manual score was 0.
For `CC1CCN(c2ccc(/C=N/n3nnnc3N)cc2[N+](=O)[O-])CC1`, the manual score was 0.
For `CCn1c(O)c(N=NC2=NC(=O)CS2)c2cc(C)ccc21`, the manual score is 0.
`CCOC(=O)Cn1c(=N)n(Cc2ccccc2F)c2ccccc21`: the manual score is -1 (active).
Next, `CC(C)CNC(=S)NC(=O)c1ccc([N+](=O)[O-])cc1`: 1 (active).
Next, `O=C(NCc1ccccc1)c1ccc2c(=O)n(CCCN3CCCC3=O)c(=S)[nH]c2c1`: 0.
On to `C=C(C)CNC(=S)Nc1nc2c(cc1C(=O)OCC)CCCC2`, for which the manual score was 1 (active).
Next, `O=C(O)CCC(=O)NC1CCCCCCC1`: 0; `Cc1cc([N+](=O)[O-])ccc1NC(=S)NC(=O)Cc1ccccc1`: 0.
For `CCc1cccc(CC)c1-n1c(SCC(=O)N2CCc3ccccc3C2)nnc1-c1cccnc1`, the manual score was -1 (active).
Next, `Cc1cccc(N2C(N)=NC(N)=NC23CCCCC3)c1`: 0.
Next, `CC(C)OCCCNC(=O)c1cccc(NC(=O)c2ccccc2)c1`: 0.
With `O=C(O)CN=C(NS(=O)(=O)c1ccccc1)c1ccccc1` the figure was 0.
Consider `NC(=O)c1noc(C(=O)N(CC(=O)NC2CCCC2)Cc2ccc3c(c2)OCO3)c1N`, for which the manual score is 0.
For `CC(Oc1ccc(Cl)cc1)C(=O)NNC(=S)NC(=O)c1ccco1` (stereo not drawn), the manual score was 1 (active).
For `CNC(=S)N/N=C(\C)c1ccc(C)c(C)c1`, the manual score was 0.
Regarding `CC1CN(S(=O)(=O)c2ccc(C(=O)Nc3nnc(-c4ccc5c(c4)CCCC5)o3)cc2)CC(C)O1` (stereo not drawn), the manual score is 0.
With `CCN(CC)C(=S)SCC(=O)Nc1nc(=O)c2ccccc2s1` the figure was 0.
With `CCc1c(C)c(C#N)c2nc3ccccc3n2c1NCc1ccco1` the figure was -1 (active).
Next, `CCOc1ccc2nc(/N=C/c3c(C)[nH]n(-c4ccc(C)cc4)c3=O)sc2c1`: 1 (active); `Cc1ccc(SC(C)C(=O)Nc2ccc(S(=O)(=O)N3CCOCC3)cc2)cc1` (stereo not drawn): 0; `COC(=O)c1ccc(C(=O)OC)c(NC(=O)CSc2nc(-c3ccco3)cc(C(F)(F)F)n2)c1`: -0.5.
As for `CC(NC(=O)COc1ccccc1)C(=O)NC1=NCCS1` (stereo not drawn), the manual score is 0.
For the compound `O=C(CSc1nnc(-c2cccnc2)o1)OC1CCCCC1`, the manual score was 0.
Next, `Cc1sc2nc(C(C)C)nc(SCC(=O)NCc3ccco3)c2c1C`: 1 (active); `O=c1c2cc(F)ccc2[nH]c(=S)n1CCCN1CCOCC1`: 0; `COc1ccc(NC2=NC(=S)N(c3ccccc3C)C23CCCCC3)cc1`: 1 (active).
With `COc1ccc(OCCCN2CCCCCC2)cc1` the figure was 0; with `O=C(c1ccc2c(=O)n(C3CCCC3)c(=S)[nH]c2c1)N1CCc2ccccc21`, 0.
Next, `O=C(COc1ccc(Cl)cc1Cl)NC(=S)N1CCCc2ccccc21`: 0; `O=C(NC(=S)N1CCN(c2ccc(C(F)(F)F)cc2[N+](=O)[O-])CC1)c1cccs1`: 1 (active).
With `O=C(CCc1ccccc1)NNC(=S)NC(=O)c1ccc(Cl)cc1`, the manual score is 1 (active).
With `COc1cc(/C=C2\S/C(=N/S(=O)(=O)c3ccc(C)cc3)NC2=O)c([N+](=O)[O-])cc1OC` the figure was 0; with `Cc1cc(=O)n2[nH]c(C)c(-c3ccccc3)c2n1`, 0.5.
